# Reference: the supplement of paper PMC3545927
# Some of the results follow. How many sequences the whole screen found active is unknown.
# Target: furin, P09958
# Test: furin cleavage Z-score vs untreated control; higher = more cleavage, active = 3.5 or more, inactive = 1 or less, 8 variable residues between constant flanks
# Outline: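 Abundance of DNA freed from bead-bound 8-mer peptide–cDNA fusions by purified furin was measured as sequencing read counts after PCR adapter tagging. Cutting ran 7.5, 15 or 30 min in 0.01 ml of 50 mM HEPES pH 7.5 with CaCl2 and NaCl at 1:10 enzyme:substrate. The cleavage Z-score expresses these log counts against furin-free reactions after lowess adjustment and median absolute deviation scaling.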
# Sequence of furin, P09958 (P09958 whole entry): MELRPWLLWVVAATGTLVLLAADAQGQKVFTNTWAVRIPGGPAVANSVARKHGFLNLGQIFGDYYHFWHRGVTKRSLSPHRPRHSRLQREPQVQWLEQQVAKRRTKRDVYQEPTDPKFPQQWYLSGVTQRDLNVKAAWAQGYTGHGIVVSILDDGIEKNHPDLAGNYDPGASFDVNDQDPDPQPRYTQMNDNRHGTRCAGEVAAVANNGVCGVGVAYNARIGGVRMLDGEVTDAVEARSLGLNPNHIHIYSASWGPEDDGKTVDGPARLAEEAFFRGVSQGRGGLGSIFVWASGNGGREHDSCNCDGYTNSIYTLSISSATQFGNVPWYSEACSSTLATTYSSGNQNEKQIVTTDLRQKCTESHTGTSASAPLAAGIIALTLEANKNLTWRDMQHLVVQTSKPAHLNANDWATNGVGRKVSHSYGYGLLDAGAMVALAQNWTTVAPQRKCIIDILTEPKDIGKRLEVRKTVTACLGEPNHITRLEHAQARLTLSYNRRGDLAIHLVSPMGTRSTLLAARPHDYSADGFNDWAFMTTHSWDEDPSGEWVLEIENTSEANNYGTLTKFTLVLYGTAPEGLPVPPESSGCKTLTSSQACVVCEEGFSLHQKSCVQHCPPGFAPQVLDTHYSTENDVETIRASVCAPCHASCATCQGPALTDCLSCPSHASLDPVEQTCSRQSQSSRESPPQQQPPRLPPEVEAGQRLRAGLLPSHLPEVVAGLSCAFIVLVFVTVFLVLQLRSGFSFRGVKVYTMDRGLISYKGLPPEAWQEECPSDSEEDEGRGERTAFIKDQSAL
Sequence,furin cleavage Z-score (7.5 min),furin cleavage Z-score (15 min),furin cleavage Z-score (30 min)
CALEFWEGVFAGNASASA [HC938],0.499 (inactive),-0.214 (inactive),-0.35 (inactive)
CAMDECSQHLAGNASASA [HC1691],-1.05 (inactive),-0.767 (inactive),-1.23 (inactive)
CAEHPCHRPSAGNASASA [HC2335],0.592 (inactive),0.873 (inactive),-0.909 (inactive)
CADTEVAASCAGNASASA [HC566],0.247 (inactive),0.504 (inactive),-0.572 (inactive)
CARGKRATTVAGNASASA [FS-3249],8.17 (active),9.95 (active),8.35 (active)
CARGMRALGVAGNASASA [FS-1710],-0.000681 (inactive),0.448 (inactive),0.128 (inactive)
CARFGRGFTVAGNASASA [FS-2922],0.116 (inactive),0.0326 (inactive),0.349 (inactive)
CARGKRAITDAGNASASA [FS-2554],9.38 (active),10.5 (active),9.27 (active)
CARGKPGIYRAGNASASA [HC907],0.0246 (inactive),1.3,0.963 (inactive)
CARGGRDHGDAGNASASA [FS-2014],-0.697 (inactive),-0.0412 (inactive),-1.45 (inactive)
CAWPLYGNEGAGNASASA [HC202],0.645 (inactive),-0.347 (inactive),0.229 (inactive)
CAEVVTMTWVAGNASASA [HC148],0.302 (inactive),0.42 (inactive),1.21
CAPALSTGLIAGNASASA [HC502],1.72,1.24,-0.0208 (inactive)
CARFDRFILTAGNASASA [FS-2331],-0.835 (inactive),0.56 (inactive),1.87
CARRKRYALTAGNASASA [FS-2231],5.6 (active),9.1 (active),7.92 (active)
CAMAFTAAVTAGNASASA [HC1056],0.143 (inactive),-0.123 (inactive),0.0661 (inactive)
CARNKRYALTAGNASASA [FS-2730],4.76 (active),6.64 (active),8.66 (active)
CARRKRTAVTAGNASASA [FS-2070],8.61 (active),9.73 (active),8.8 (active)
CAEVVTSTQVAGNASASA [HC2242],0.0534 (inactive),-0.769 (inactive),-0.513 (inactive)
CAMEECSQMLAGNASASA [HC1746],0.461 (inactive),-0.78 (inactive),0.807 (inactive)
CAEVVTTTWVAGNASASA [HC156],0.967 (inactive),0.111 (inactive),0.291 (inactive)
CASCLRHKRSAGNASASA [FS-716],4.23 (active),3.94 (active),4 (active)
CASCLTVPASAGNASASA [HC252],-0.0568 (inactive),-0.538 (inactive),-1.9 (inactive)
CAINFRDKRSAGNASASA [FS-667],10.5 (active),11.5 (active),8.52 (active)
CAIERRKKRSAGNASASA [FS-1341],11.5 (active),11.5 (active),10.3 (active)
CAQESQKKRSAGNASASA [FS-1474],-0.591 (inactive),-0.0857 (inactive),0.142 (inactive)
CATEKRKKRSAGNASASA [FS-879],10.8 (active),10.5 (active),9.01 (active)
CAMEECSKHLAGNASASA [HC1734],0.481 (inactive),1.71,-0.626 (inactive)
